Measured values taken from PubChem BioAssay (EPA / NIEHS).
The source made the active and inactive calls. The calls were made as follows: active = hit-call score of the fitted dose curve at least 0.9, where 1 is the maximum; inactive = score below 0.9.

Key:
[1] = read-out: Monokine induced gamma interferon (MIG), CXCL9 (gene 4283); experiment: BSK_BE3C_MIG: BioMAP Diversity Plus: BE3C Assay for Monokine induced gamma interferon (MIG) Biomarker Activity (AID 2283035); details: primary human bronchial epithelial cells; actives raise or lower the signal
Summary of the method: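 hu bronchial epithelial 1° cells, 24 h cpd; MIG by ELISA; bidirectional fit, DMSO = baseline.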

[2] = read-out: Transforming growth factor beta 1 (TGFb1), TGFB1 (gene 7040); experiment: BSK_BE3C_TGFb1: BioMAP Diversity Plus: BE3C Assay for Transforming growth factor beta 1 (TGFb1) Biomarker Activity (AID 2283036); details: primary human bronchial epithelial cells; actives raise or lower the signal
Summary of the method: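 ELISA readout of TGF-b1 from human lung bronchial epithelial primary cells, taken 24 h post-treatment. Gain or loss of signal fitted relative to DMSO baseline, with parallel SRB staining for overt cytotoxicity.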

[3] = read-out: Plasminogen activator inhibitor-1 (PAI1), SERPINE1 (gene 5054); experiment: BSK_BE3C_PAI1: BioMAP Diversity Plus: BE3C Assay for Plasminogen activator inhibitor-1 (PAI1) Biomarker Activity (AID 2283037); details: primary human bronchial epithelial cells; actives raise or lower the signal
Summary of the method: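 PAI-1 was measured by ELISA in human primary bronchial epithelial cultures 24 h after chemical dosing, with cytotoxicity checked by SRB total-protein staining in parallel cultures. Activity was fitted in both directions relative to DMSO.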

[4] = read-out: urokinase plasminogen activator (uPA), PLAU (gene 5328); experiment: BSK_BE3C_uPA: BioMAP Diversity Plus: BE3C Assay for urokinase plasminogen activator (uPA) Biomarker Activity (AID 2283038); details: primary human bronchial epithelial cells; actives raise or lower the signal
Summary of the method: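 Bronchial epithelial cells (human, primary); chemical 24 h; uPA by ELISA; bidirectional fit vs DMSO. SRB (0.1%, after 10% TCA fixation, 560 nm) in parallel cultures for cytotoxicity.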

[5] = read-out: Urokinase-type plasminogen activator receptor (uPAR), PLAUR (gene 5329); experiment: BSK_BE3C_uPAR: BioMAP Diversity Plus: BE3C Assay for Urokinase-type plasminogen activator receptor (uPAR) Biomarker Activity (AID 2283039); details: primary human bronchial epithelial cells; actives raise or lower the signal
Summary of the method: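 uPAR levels were measured by ELISA after 24 h compound treatment of primary human bronchial epithelial cells, fitted in both directions relative to DMSO. Parallel SRB staining served as the cytotoxicity read-out.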

[6] = read-out: Interleukin-6 (IL6), IL6 (gene 3569); experiment: BSK_CASM3C_IL6: BioMAP Diversity Plus: CASM3C Assay for Interleukin-6 (IL6) Biomarker Activity for (AID 2283040); details: primary human coronary artery smooth muscle cells; actives raise or lower the signal
[7] = read-out: Tissue plasminogen activator (tPA), PLAT (gene 5327); experiment: BSK_BE3C_tPA: BioMAP Diversity Plus: BE3C Assay for Tissue plasminogen activator (tPA) Biomarker Activity (AID 2283041); details: primary human bronchial epithelial cells; actives raise or lower the signal
Summary of the method: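 tPA measured by ELISA 24 h after dosing human primary bronchial epithelial cells (BE3C system). Changes in either direction were fitted against DMSO. Parallel cultures were stained with SRB to flag overt cytotoxicity.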

[8] = read-out: Interleukin-8 (IL8), CXCL8 (gene 3576); experiment: BSK_CASM3C_IL8: BioMAP Diversity Plus: CASM3C Assay for Interleukin-8 (IL8) Biomarker Activity (AID 2283042); details: primary human coronary artery smooth muscle cells; actives raise or lower the signal;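 also: IL-8 protein level quantified by ELISA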
[9] = read-out: Human Leukocyte Antigen - DR isotype (HLADR), HLA-DRA (gene 3122); experiment: BSK_CASM3C_HLADR: BioMAP Diversity Plus: CASM3C Assay for Human Leukocyte Antigen - DR isotype (HLADR) Biomarker Activity (AID 2283043); details: primary human coronary artery smooth muscle cells; actives raise or lower the signal;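 also: cell-surface HLA-DR protein level quantified by ELISA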
[10] = read-out: Macrophage colony-stimulating factor (MCSF), CSF1 (gene 1435); experiment: BSK_CASM3C_MCSF: BioMAP Diversity Plus: CASM3C Assay for Macrophage colony-stimulating factor (MCSF) Biomarker Activity (AID 2283044); details: primary human coronary artery smooth muscle cells; actives raise or lower the signal;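 also: M-CSF protein amount quantified by ELISA after 24 h exposure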
[11] = read-out: Low-density lipoprotein receptor (LDLR), LDLR (gene 3949); experiment: BSK_CASM3C_LDLR: BioMAP Diversity Plus: CASM3C Assay for Low-density lipoprotein receptor (LDLR) Biomarker Activity (AID 2283045); details: primary human coronary artery smooth muscle cells; actives raise or lower the signal;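 also: LDLR protein level on the cell surface quantified by ELISA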
[12] = read-out: Monocyte Chemoattractant Protein-1 (MCP1), CCL2 (gene 6347); experiment: BSK_CASM3C_MCP1: BioMAP Diversity Plus: CASM3C Assay for Monocyte Chemoattractant Protein-1 (MCP1) Biomarker Activity (AID 2283046); details: primary human coronary artery smooth muscle cells; actives raise or lower the signal;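 also: MCP-1 level quantified by ELISA 24 h after dosing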
[13] = BSK_CASM3C_Proliferation: Cell Proliferation Assessment in the BioMAP Diversity Plus: CASM3C Assay (AID 2283047); details: primary human coronary artery smooth muscle cells;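 also: sulforhodamine B total protein stain as relative cell number at 560 nm; sub-confluent cells exposed 48 h before staining; fitted both ways against DMSO so gain or loss of cell number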
[14] = read-out: Monokine induced gamma interferon (MIG), CXCL9 (gene 4283); experiment: BSK_CASM3C_MIG: BioMAP Diversity Plus: CASM3C Assay for Monokine induced gamma interferon (MIG) Biomarker Activity (AID 2283048); details: primary human coronary artery smooth muscle cells; actives raise or lower the signal;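 also: MIG protein level measured by ELISA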
[15] = read-out: serum amyloid A (SAA), SAA1 (gene 6288); experiment: BSK_CASM3C_SAA: BioMAP Diversity Plus: CASM3C Assay for serum amyloid A (SAA) Biomarker Activity (AID 2283049); details: primary human coronary artery smooth muscle cells; actives raise or lower the signal;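 also: SAA protein level quantified by ELISA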
[16] = BSK_CASM3C_SRB: Viability Assessment in the BioMAP Diversity Plus: CASM3C Assay (AID 2283050); details: primary human coronary artery smooth muscle cells
[17] = read-out: Thrombomodulin, THBD (gene 7056); experiment: BSK_CASM3C_Thrombomodulin: BioMAP Diversity Plus: CASM3C Assay for Thrombomodulin Biomarker Activity (AID 2283051); details: primary human coronary artery smooth muscle cells; actives raise or lower the signal;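 also: thrombomodulin protein level measured by ELISA 24 h after dosing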
[18] = read-out: Tissue Factor, F3 (gene 2152); experiment: BSK_CASM3C_TissueFactor: BioMAP Diversity Plus: CASM3C Assay for Tissue Factor Biomarker Activity (AID 2283052); details: primary human coronary artery smooth muscle cells; actives raise or lower the signal;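 also: cell surface tissue factor protein level read by ELISA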
[19] = read-out: Interferon-gamma inducible Protein 10 (IP10), CXCL10 (gene 3627); experiment: BSK_hDFCGF_IP10: BioMAP Diversity Plus: hDFCGF Assay for Interferon-gamma inducible Protein 10 (IP10) Biomarker Activity (AID 2283053); details: primary human foreskin fibroblasts; actives raise or lower the signal
Summary of the method: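 ELISA quantification of IP-10 after a 24 h chemical exposure of human dermal foreskin fibroblast primary cultures. Both increases and decreases versus DMSO fitted.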

[20] = read-out: Urokinase-type plasminogen activator receptor (uPAR), PLAUR (gene 5329); experiment: BSK_CASM3C_uPAR: BioMAP Diversity Plus: CASM3C Assay for Urokinase-type plasminogen activator receptor (uPAR) Biomarker Activity (AID 2283054); details: primary human coronary artery smooth muscle cells; actives raise or lower the signal;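 also: cell-surface uPAR protein level quantified by ELISA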

Measured: AC50

O=[N+]([O-])c1ccc2c3c(cccc13)CC2
active: [5] 1.19 µM
inactive: [1] | [2] | [3] | [4] | [6] | [7] | [8] | [9] | [10] | [11] | [12] | [13] | [14] | [15] | [16] | [17] | [18] | [19] | [20]

O=Cc1cccc(Oc2ccccc2)c1
inactive: [1] | [2] | [3] | [4] | [5] | [6] | [7] | [8] | [9] | [10] | [11] | [12] | [13] | [14] | [15] | [16] | [17] | [18] | [19] | [20]

CCOP(=S)(OCC)Oc1ccc(S(C)=O)cc1 (centres undefined)
inactive: [1] | [2] | [3] | [4] | [5] | [6] | [7] | [8] | [9] | [10] | [11] | [12] | [13] | [14] | [15] | [16] | [17] | [18] | [19] | [20]

CC(C)CCCCCCOC(=O)c1ccccc1C(=O)OCCCCCCC(C)C
inactive: [1] | [2] | [3] | [4] | [5] | [6] | [7] | [8] | [9] | [10] | [11] | [12] | [13] | [14] | [15] | [16] | [17] | [19] | [20]
active: [18] 0.0332 µM

CCCCC(CC)CO[N+](=O)[O-] (centres undefined)
active: [6] 31.8 µM | [9] 28.2 µM | [10] 29.6 µM | [12] 20 µM | [16] 33.6 µM | [20] 3.05 µM
inactive: [1] | [2] | [3] | [4] | [5] | [7] | [8] | [11] | [13] | [14] | [15] | [17] | [18] | [19]

CCC(C)(C)c1ccc(O)c(C(C)(C)CC)c1
active: [1] 36 µM | [2] 20 µM | [3] 31.4 µM | [4] 32.4 µM | [5] 36.6 µM | [6] 29.4 µM | [7] 26.6 µM | [8] 38.7 µM | [9] 16.4 µM | [10] 28.9 µM | [11] 33.8 µM | [12] 34.6 µM | [13] 14.3 µM | [14] 35.8 µM | [15] 30 µM | [16] 13 µM | [17] 33.8 µM | [18] 11.4 µM | [19] 6.49 µM | [20] 31.4 µM

O=[N+]([O-])c1ccc(O)c([N+](=O)[O-])c1
inactive: [1] | [2] | [4] | [5] | [6] | [7] | [8] | [9] | [10] | [11] | [12] | [13] | [14] | [15] | [16] | [17] | [18] | [19] | [20]
active: [3] 30.5 µM

Cc1ccccc1N
inactive: [1] | [2] | [3] | [5] | [6] | [7] | [8] | [9] | [10] | [11] | [12] | [13] | [14] | [15] | [16] | [17] | [18] | [19] | [20]

C=CC(=O)OCCCCCC(C)C
inactive: [1] | [2] | [3] | [4] | [5] | [6] | [7] | [8] | [9] | [10] | [11] | [12] | [13] | [14] | [15] | [16] | [17] | [18] | [19] | [20]

CC(=O)C(Cl)C(=O)N(C)C (centres undefined)
active: [7] 20 µM | [9] 10.1 µM | [10] 16.3 µM | [13] 35.5 µM | [18] 7.43 µM
inactive: [1] | [2] | [3] | [4] | [5] | [6] | [8] | [11] | [12] | [14] | [15] | [16] | [17] | [19] | [20]

BrCCBr
inactive: [1] | [2] | [3] | [4] | [5] | [6] | [7] | [8] | [9] | [10] | [11] | [12] | [14] | [15] | [16] | [17] | [18] | [19] | [20]
active: [13] 0.197 µM

CC1(C)Cc2cccc(O)c2O1
inactive: [1] | [2] | [3] | [4] | [5] | [6] | [7] | [8] | [9] | [10] | [11] | [12] | [13] | [14] | [15] | [16] | [17] | [18] | [19] | [20]
